Screens from PubChem BioAssay.
Most compounds without a hit are left out; they make up all but 6.9% or so of the library.
Vif-APOBEC3G blk: blocks the Vif interaction with human APOBEC3G | Q9HC16 | HeLa A3G-eYFP + Vif (tagged APOBEC3G with the HIV-1 protein that degrades it), YFP fluorescence, overnight | Potency, µM (highest dose often 46.1 µM), for inactives: at the highest dose activity, negative = active, hits mostly inhibitors | 0.076% of 410,000 active; also: potency is read from the fitted curve at half-maximal effect; % is scaled to controls: 0 for no effect and ±100 for the full control effect; nearly all actives have a fitted effect of over 60% in size
Target sequence (Q9HC16 whole entry, looked up): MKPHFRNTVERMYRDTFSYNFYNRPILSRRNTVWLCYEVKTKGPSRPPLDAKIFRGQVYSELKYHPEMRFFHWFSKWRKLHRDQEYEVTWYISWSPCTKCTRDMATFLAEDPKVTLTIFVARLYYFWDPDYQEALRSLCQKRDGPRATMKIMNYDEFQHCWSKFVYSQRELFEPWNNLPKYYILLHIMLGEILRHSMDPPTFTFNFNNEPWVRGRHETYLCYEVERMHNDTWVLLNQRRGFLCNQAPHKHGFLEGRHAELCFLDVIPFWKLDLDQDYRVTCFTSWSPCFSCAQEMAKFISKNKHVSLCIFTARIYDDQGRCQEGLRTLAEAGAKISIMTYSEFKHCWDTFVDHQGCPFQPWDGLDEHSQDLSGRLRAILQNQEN
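HeLa cells stably expressing Vif and C-terminally eYFP-tagged A3G, seeded overnight at 37 deg C, then exposed to compound by pintool overnight at 37 deg C. Rise in yellow fluorescence (Ex 488/Em 500-530, Acumen) marks blocked Vif-driven A3G degradation.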
IL1B secr inh: inhibitors of inflammasome signaling (IL-1 beta secretion) | THP-1 LPS/ATP IL-1B secretion, AlphaLISA, 16 h; active compounds read low | activity change, % at 57.5 µM | 4.7% of 360,000 active | AID 743279; in the data active = activity change below about -50%; inconclusive = mostly about -30% to -49%; also: % is scaled to controls: 0 for no effect and ±100 for the full control effect
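THP-1 cells pretreated 1 hr with compounds (up to 57.5 uM final), then stimulated with LPS (250 ng/mL final) plus ATP (1.25 mM final); secreted IL-1B measured by AlphaLISA after 16 hr, decreased signal indicating inhibition.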
MCF10A rerep: inducers of DNA re-replication in MCF 10A breast cells. MCF 10A DNA re-replication, Hoechst nuclear intensity, 48 h. Potency, µM (doses to about 46.1 µM), without a hit: at the top dose activity, positive = re-replication, usual class: activators. 2.9% of 350,000 active. AID 624296; also: potency is read from the fitted curve at half-maximal effect; % of control where 0% means no effect; nearly all actives have a fitted effect of over 50% in size
SW480 rereplic: DNA re-replication induction in SW480 cells | SW480 DNA re-replication, Hoechst DNA content imaging, 48 h | Potency, µM (titrated, usually from 46.1 µM), for the others: at the highest dose re-replication activation, usual class: activators | 1.8% of 340,000 active | AID 624297; also: potency is read from the fitted curve at half-maximal effect; % of control where 0% means no effect; nearly all actives have a fitted effect of over 55% in size
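Readout is total intensity of Hoechst-stained nuclei, excited at 405 nm and collected at 500-530 nm. Compound treatment lasted 48 hr at 37 C in 5% CO2 before staining.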
Vif-APOBEC3F blk: inhibitors of Vif-A3F interaction; HeLa A3F-eYFP + Vif (tagged APOBEC3F with the HIV-1 protein that degrades it), YFP fluorescence increase; Potency, µM (highest dose often 46.1 µM), for inactives: at the top dose activity, negative = active; 0.2% of 390,000 active; also: potency is read from the fitted curve at half-maximal effect; % of control where 0% means no effect; nearly all actives have a fitted effect of over 65% in size
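Fluorescence increase (Ex 488/Em 500-530) after overnight compound treatment at 37 deg C flags inhibition of Vif-driven A3F-eYFP loss in stable HeLa A3F-eYFP/Vif cells seeded overnight beforehand.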
Giardia killer: Giardia lamblia killing; Giardia lamblia trophozoite viability; activity change, % at 7.66 µM, hits read low; 0.15% of 340,000 active; AID 540267; in the data active = activity change below about -80%; inconclusive = between about -30% and that limit;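 also: parasites exposed to compound for two days anaerobically before the ATP read; % is scaled to controls: 0 for no effect and ±100 for the full control effect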
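Luminescence from cellular ATP indicates surviving trophozoites (100 cells/well) following 48 hrs anaerobic compound treatment at 37 deg C; signal develops 15-30 min at room temperature.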
Numbers without * were called inactive; ? = inconclusive; nt = no result shown; [ ] = remark or other dose. Unless noted, calls follow the shape of the dose curve; as a rule, active = well fitted curve in the direction sought with a large enough effect; inconclusive = small, poorly fitted or top-dose-only effect, or another doubt; inactive = no such curve, though single readings can be large; an effect the other way counts as inactive or inconclusive.

SMILES	Vif-APOBEC3G blk	IL1B secr inh	MCF10A rerep	SW480 rereplic	Vif-APOBEC3F blk	Giardia killer
CCOc1ccccc1NC(=O)Cn1c(=O)n(CCCC(=O)NCCc2ccc(C)cc2)c(=O)c2ccccc21	-4.9%	nt	nt	nt	-10.1%	nt
O=C(CCN1CCCCCC1)Nc1ccc2c(c1)OCCO2	2.1%	-26.9	0.5%	0.4%	-3.3%	9.0
Cc1cc(C)c2c(=O)cc(C(=O)Nc3c(C)n(C)n(-c4ccccc4)c3=O)oc2c1	-0.8%	nt	nt	nt	1.3%	nt
CCCCN(CC)CCCNC(=O)c1ccc(CS(=O)(=O)c2c(Cl)cccc2Cl)o1	-0.4%	-77.8*	3.0%	1.2%	2.8%	16.3
CC1CCCC(C)N1C(=O)CSc1nnc(COc2cccc3cccnc23)o1 (stereo not given)	-0.1%	-4.4	?	4.11µM*	-12.6%	?
O=c1oc2ccccc2cc1-c1csc(Nc2nc3c(F)cccc3s2)n1	-6.6%	16.0	5.8µM*	nt	?	-0.2
CCSc1ccc2c(c1)N(CCCN1CCN(C)CC1)c1ccccc1S2	-2.0%	-57.5*	?	-10.1%	-6.7%	-5.1
CC1=CC(=O)c2ccccc2C1=O	?	21.1	0.5%	-14.2%	-25.3%	10.8
CCN(CC)C(=O)[C@H]1C[C@H](CC(=O)NCC23CC4CC(CC(C4)C2)C3)C(=O)N2CCc3c([nH]c4ccc(Cl)cc34)[C@]12C	0.2%	-68.5*	3.2%	14.6µM*	-3.1%	1.7
CCOC(=O)CNC(=S)n1ncnc1N	0.1%	-12.9	-7.0%	5.8µM*	-25.4%	-10.9
CC(Oc1ccc(F)cc1)C(=O)Nc1nc(-c2ccc(F)cc2)ns1 (stereo not given)	3.9%	nt	nt	nt	-11.2%	nt
Nc1nc(Cl)cc(-c2ccccc2)n1	3.3%	-50.1*	?	1.6%	-12.1%	29.0
Cc1[nH]c2ccccc2c1C(=O)C(C)Sc1nc2ccccc2c(=O)n1Cc1cccnc1 (stereo not given)	0.3%	nt	nt	nt	nt	nt
COc1ccc(CC(N)c2csc(NC(=O)Nc3ccccc3Cc3ccccc3)n2)cc1 (stereo not given)	3.3%	-51.9*	nt	nt	nt	nt
CCCN1CNc2c(c(=O)[nH]c(=S)n2Cc2ccc(OC)c(OC)c2)C1	nt	nt	nt	nt	nt	-18.1
O=C(NCc1cccnc1)c1cc(Sc2cccc(Cl)c2)nc2ccccc12	-25.5%	-80.8*	?	0.8%	-17.1%	-13.9
CCn1c2ccccc2c2c3ncc4cccn4c3ccc21	?	-75.9*	?	?	25.1µM*	-16.7
Cc1ccc2nc(N(CCN3CCOCC3)C(=O)CCS(=O)(=O)c3ccccc3)sc2c1	-28.7%	?	?	?	-4.6%	-5.5
O=C(CNC1CCCCC1)N1CCc2ccccc2C1	2.7%	5.8	251.3%[0.0737 µM]	-0.2%	0.7%	8.5
Cc1noc(NS(=O)(=O)c2ccc(N/C=C\C(=O)c3ccc4c(c3)OCO4)cc2)c1C	-0.7%	5.7	5.8µM*	6.6%	-8.8%	-12.7
O=C(C[n+]1ccccc1)c1cccc([N+](=O)[O-])c1	-1.7%	nt	nt	nt	nt	nt
CCc1ccc(-c2cc(C(F)(F)F)n3nc(C(=O)Nc4cnn(Cc5ccc(C)cc5)c4)cc3n2)s1	?	-27.3	?	16.1%	11.2µM*	1.8
CCc1ccccc1N(C)S(=O)(=O)c1ccc(-c2cc(C)no2)s1	3.9%	25.5	2.31µM*	16.9%	3.1%	19.1
CCNC(=S)N1CCN(c2nc(-c3ccc(F)cc3)cs2)CC1	5.6%	-4.4	13.7%	-10.3%	-11.1%	-23.9
O=S(=O)(N/N=C/c1ccc2c(c1)OCCO2)c1ccccc1	-5.3%	8.6	-2.1%	-3.5%	-2.1%	-17.1
SMILES	Vif-APOBEC3G blk	IL1B secr inh	MCF10A rerep	SW480 rereplic	Vif-APOBEC3F blk	Giardia killer
CCOC(=O)c1c(S(=O)(=O)N2CCCC(C(=O)NCc3ccc(Cl)cc3)C2)c(C)n(C)c1C (stereo not given)	0.3%	nt	nt	nt	1.9%	nt
Cc1ccc2ccc[n+](Cc3ccccc3)c2c1	3.0%	20.4	3.5%	11.2%	0.8%	19.5
O=c1[nH]c(NCc2ccccc2)nc2c1CCC2	0.3%	41.6	0.6%	-7.4%	-6.5%	4.2
CCOC(=O)c1c(-c2ccccc2)c2cc(OC)ccc2n1CCCN(C)C	-0.8%	-50.4*	?	?	-10.5%	-12.0
N#Cc1ccc(/C=C/C(=O)c2cccnc2)cc1	?	?	7.31µM*	-27.5%	7.6%	-1.1
COc1ccc2nc3c(cc2c1)c(NC(=O)C1CCCO1)nn3CC(C)C (stereo not given)	?	9.9	7.5%	?	-5.2%	-5.3
Fc1cccc(/C=N/Nc2nc3ccccc3[nH]2)c1	-11.1%	-91.2*	-17.1%	11.5%	-6.2%	5.6
Cc1ccccc1C=O	-1.0%	8.1	-1.3%	-5.7%	-0.6%	-10.9
O=C1NC(=S)SC1=Cc1ccccc1Br	-2.6%	-9.9	14.6µM*	1.4%	4.6%	2.4
Cc1cc(C)c2cc(CN(CCO)C(=O)NC3CCCCC3)c(=O)[nH]c2c1	-2.1%	-52.4*	12.0%	2.7%	0.8%	6.8
Cc1nn(-c2ccccc2)c2sc(C(=O)N(CC(=O)NC(C)(C)C)Cc3ccco3)cc12	-26.4%	-19.3	18.4µM*	1.3%	0.8%	-14.4
Cc1oc(-c2ccc(Cl)cc2)nc1CN1CCC(C(=O)NCC2CCCO2)CC1 (stereo not given)	0.7%	?	-2.6%	10.2%	3.1%	25.1
COc1cc(-c2cc(NC(C)=O)c3ncc(-c4ccccc4)n3c2)cc(OC)c1OC	-28.4%	-60.4*	nt	nt	nt	nt
O=C(CCc1ccccc1)NNC(=S)NC(=O)c1ccccc1	0.0%	0.0	3.26µM*	3.66µM*	0.4%	7.8
Cc1nc2c3cc(F)ccc3n(Cc3ccccc3)c2s1	6.31µM*	110.1	19.4%	?	-27.7%	5.2
Cc1ccc(C)c(N2CCN(c3nc4ccccc4c(=O)n3-c3ccc(Cl)cc3)CC2)c1	1.3%	nt	nt	nt	0.5%	nt
O=C(CCN1CCc2ccccc2C1)c1ccc2c(c1)OCCO2	-17.4%	-0.1	?	16.4µM*	0.2%	1.0
CCOC(=O)c1c(/N=C/N(C)C)sc(/C=N/Nc2ccccc2)c1-c1ccc(Cl)cc1	-20.0%	-8.7	20.6µM*	?	-3.7%	12.9
COc1cccc(Cn2c(=O)n(-c3ccc(Br)cc3F)c(=O)c3sc4ccccc4c32)c1	-4.4%	nt	nt	nt	-1.5%	nt
O=C(CCl)Nc1ccccc1C(=O)Nc1ccc2c(c1)OCO2	-11.5%	-97.0*	?	-4.9%	5.3%	-7.4
